Measured values reported in PubChem BioAssay (NCI).
Compounds without any hit were thinned out: in the full panel of roughly 83,000, 20% have a hit.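 Method: cells in 96-well plates; compound added at one concentration; 48 h incubation; percent growth measured; values under 10 scored active.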 Values without a mark were called inactive. The source made the active and inactive calls.

system: HL-60(TB) leukemia; assay: NCI-60 one-dose screen, 48 h (100 = growth as untreated, 0 = no growth, -100 = all killed); conditions: 10 µM unless noted

Point of comparison: `CCCC(c1nnnn1C1CCCCC1)N1CCN(C(=O)c2ccco2)CC1` (stereo not given), growth 12.6%. Against it:
- CCC(N)(C(=O)O)c1ccc(F)cc1 (stereo not given) — higher, 87.1%
- COc1cc2c(=O)n(CCCN(C)C)c3c4cc[nH]c4ncc3c2cc1OC — higher, 75.3%
- COc1ccc(C2=NNC(c3ccc(Oc4nc5c(c(=O)n(C)c(=O)n5C)n4C)c(OC)c3)C2)cc1 (stereo not given) — higher, 90.6%
- O=C(/C=C/C12c3ccccc3C(c3ccccc31)C1C(=O)N(c3ccccc3)C(=O)C12)c1ccccc1 (stereo not given) — lower, 10.5%
- CCCN(CCC)CN(CCC)CCC — higher, 93.5%
- CC(C)=CCc1cc(O)c(O)c2oc3cc(O)cc(O)c3c(=O)c12 — higher, 103%
- COc1cc2ncnc(Oc3cccc(NC(=O)Nc4cc(C(C)(C)C(F)(F)F)on4)c3)c2cc1OC — lower, 12.1%
- Cc1ccc(C(=O)C2=C(O)C(=O)N(Cc3cccnc3)C2c2ccccc2F)o1 (stereo not given) — higher, 99.7%
- FC(F)c1nc2ccccc2n1-c1nc(N2CCOCC2)nc(N2CCOCC2)n1 — higher, 15.1%
- COc1ccc(-c2cc(C(=O)Nc3nc4cc(C)c(C)cc4s3)nc3cc(-c4ccccc4)nn23)cc1OC — higher, 98.2%
- Cc1c(Cl)ccc2c(C(=O)Cl)cc(-c3ccccc3)nc12 — higher, 88.9%

`COc1cc(Cn2cc(F)c(=O)[nH]c2=O)cc(OC)c1` gave a growth of 104% [50 µM].

In the case of `CC(=O)c1ccc2c(c1)C1C=CCC1[C@H](c1cc3c(cc1Br)OCO3)N2` (stereo not given in full), the growth is reported as -45.3% (active).
For `Oc1ccc(-c2nc3ccc4[nH]ncc4c3c3c2CCCC3)c2cccnc12`, the growth was -8.83% (active).
